Measured values published in PubChem BioAssay (NCI).
About 83,000 compounds went through this panel and 20% of them were active in at least one assay; those are over-represented in the sample as a whole.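 Results are percent growth after 48 hours of single-concentration exposure. 100 means growth as in untreated cells, lower positive values show inhibition; negative values down to -100 show cell death.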 Active and inactive are the calls of the source. How the source made its calls: active means growth percent below 10; inactive means the rest.

What was measured:
Test in all cases: NCI-60 one-dose screen, 48 h (100 = growth as untreated, 0 = no growth, -100 = all killed)
NCI-H23 lung = conditions: 10 µM unless noted
NCI-H226 lung = conditions: 10 µM unless noted
NCI-H322M lung = conditions: 10 µM unless noted
HOP-62 NSCLC = conditions: 10 µM unless noted
NCI-H460 lung = conditions: 10 µM unless noted
HOP-92 NSCLC = conditions: 10 µM unless noted
NCI-H522 lung = conditions: 10 µM unless noted
A549/ATCC NSCLC = conditions: 10 µM unless noted
786-0 renal = conditions: 10 µM unless noted
COLO 205 colon = conditions: 10 µM unless noted
DU-145 prostate = conditions: 10 µM unless noted
K-562 leukemia = conditions: 10 µM unless noted
MALME-3M melanoma = conditions: 10 µM unless noted
MDA-MB-231 breast = conditions: 10 µM unless noted
RXF 393 renal = conditions: 10 µM unless noted
SF-268 CNS = conditions: 10 µM unless noted
SF-295 CNS = conditions: 10 µM unless noted
SF-539 CNS = conditions: 10 µM unless noted
UACC-257 melanoma = conditions: 10 µM
M14 melanoma = conditions: 10 µM unless noted

Measured: growth

O=C1/C(=C/c2ccc([N+](=O)[O-])cc2)SC(=Nc2ccccc2)N1Nc1ccccc1
inactive: NCI-H23 lung 60.5% | NCI-H226 lung 85.1% | NCI-H322M lung 60.9% | HOP-62 NSCLC 97.1% | NCI-H460 lung 50.9% | HOP-92 NSCLC 108% | NCI-H522 lung 58.1% | A549/ATCC NSCLC 71.5% | 786-0 renal 66.4% | COLO 205 colon 92.6% | DU-145 prostate 63.5% | K-562 leukemia 17.8% | MALME-3M melanoma 90.3% | MDA-MB-231 breast 54.7% | RXF 393 renal 58.9% | SF-268 CNS 73% | SF-295 CNS 87.1% | SF-539 CNS 65.1% | UACC-257 melanoma 89.7% | M14 melanoma 80.1%

CC(=O)Nc1ccc(NC(=O)Nc2cccc(-c3nc(-c4ccc(NC(=O)c5cccnc5)cc4Cl)no3)c2)cc1C(F)(F)F
active: NCI-H23 lung -63.3% | NCI-H226 lung -55.2% | NCI-H322M lung -34.2% | HOP-62 NSCLC -58.1% | NCI-H460 lung -64.9% | HOP-92 NSCLC -65.6% | NCI-H522 lung -46.3% | A549/ATCC NSCLC -1.13% | 786-0 renal -35.6% | COLO 205 colon -53.1% | DU-145 prostate -13.9% | K-562 leukemia -1.38% | MALME-3M melanoma -84.9% | MDA-MB-231 breast -60.3% | RXF 393 renal -79.5% | SF-268 CNS -33.1% | SF-295 CNS -69.6% | SF-539 CNS -87.6% | UACC-257 melanoma -43.7% | M14 melanoma -58.7%

CS(=O)c1nccc(-c2c(-c3ccc(F)c(OCCc4ccc(F)cc4)c3)nc3sccn23)n1 (stereo not given)
inactive: NCI-H226 lung 111% | NCI-H322M lung 65.4% | HOP-62 NSCLC 99.7% | NCI-H460 lung 59.1% | HOP-92 NSCLC 47.1% | A549/ATCC NSCLC 101% | 786-0 renal 95.3% | COLO 205 colon 102% | MALME-3M melanoma 55.6% | MDA-MB-231 breast 45% | RXF 393 renal 60.9% | SF-268 CNS 93.3% | SF-295 CNS 98.3% | SF-539 CNS 91.2% | M14 melanoma 67.6%
active: NCI-H23 lung 7.95% | NCI-H522 lung -61.7% | DU-145 prostate 1.03% | K-562 leukemia 7.91% | UACC-257 melanoma -0.163%

COc1cc(/C=C2\SC(=O)NC2=O)ccc1OCC(=O)Nc1ccc(C(=O)/C=C/c2cc3ccccc3nc2Cl)cc1
inactive: NCI-H23 lung 68.6% | NCI-H226 lung 96.2% | NCI-H322M lung 99.2% | HOP-62 NSCLC 107% | NCI-H460 lung 96.3% | HOP-92 NSCLC 82.5% | NCI-H522 lung 72.5% | A549/ATCC NSCLC 102% | 786-0 renal 101% | COLO 205 colon 116% | DU-145 prostate 96.9% | K-562 leukemia 49.4% | MALME-3M melanoma 89% | MDA-MB-231 breast 88.6% | RXF 393 renal 77.1% | SF-268 CNS 85.8% | SF-295 CNS 87% | SF-539 CNS 83.2% | UACC-257 melanoma 86.3% | M14 melanoma 85.6%

C#C[C@]1(O)CC[C@H]2[C@@H]3CC=C4c5sc(C6CC6)nc5CC[C@]4(C)[C@H]3CC[C@@]21C
inactive: NCI-H23 lung 86.4% | NCI-H226 lung 94.6% | NCI-H322M lung 84.1% | HOP-62 NSCLC 100% | NCI-H460 lung 82.2% | HOP-92 NSCLC 120% | NCI-H522 lung 81.6% | A549/ATCC NSCLC 72.5% | 786-0 renal 51.2% | COLO 205 colon 119% | DU-145 prostate 92.3% | K-562 leukemia 35.3% | MALME-3M melanoma 107% | MDA-MB-231 breast 91.3% | SF-268 CNS 86.5% | SF-295 CNS 43.7% | SF-539 CNS 66.4% | UACC-257 melanoma 78.9% | M14 melanoma 77.9%
active: RXF 393 renal 5.22%

O=C(CCCCCCN1CC(=O)N2[C@@H](c3cc(F)cc(F)c3)c3[nH]c4ccccc4c3C[C@H]2C1=O)NO
inactive: NCI-H23 lung 77.4% | NCI-H226 lung 98.1% | NCI-H322M lung 75.1% | HOP-62 NSCLC 63.4% | NCI-H460 lung 64.4% | HOP-92 NSCLC 49.2% | NCI-H522 lung 41.2% | A549/ATCC NSCLC 90.5% | 786-0 renal 90.9% | COLO 205 colon 53.1% | DU-145 prostate 65.7% | K-562 leukemia 32.2% | MALME-3M melanoma 30.7% | MDA-MB-231 breast 62% | RXF 393 renal 33.6% | SF-268 CNS 79.8% | SF-295 CNS 60% | SF-539 CNS 60.5% | UACC-257 melanoma 44.1% | M14 melanoma 51.9%

O=S(=O)(Nc1ccc2c(c1)OC(F)(F)O2)c1ccc(-c2cnc(C3CC3)o2)cc1
inactive: NCI-H23 lung 55.2% | NCI-H226 lung 60.8% | NCI-H322M lung 83.3% | HOP-62 NSCLC 35.9% | NCI-H460 lung 17.3% | HOP-92 NSCLC 66.7% | NCI-H522 lung 43.2% | A549/ATCC NSCLC 47.7% | 786-0 renal 47.2% | COLO 205 colon 47.4% | DU-145 prostate 68.6% | MALME-3M melanoma 50.2% | MDA-MB-231 breast 48.1% | RXF 393 renal 49.5% | SF-268 CNS 60.6% | SF-295 CNS 22.6% | SF-539 CNS 37.8% | UACC-257 melanoma 58.9% | M14 melanoma 25.4%
active: K-562 leukemia 9.69%

COc1ccc(-c2nc(SCCC(C)C)nc(N/N=C\c3ccc(O)cc3)c2C#N)cc1
inactive: NCI-H23 lung 36.3% | NCI-H226 lung 97.3% | NCI-H322M lung 82.7% | HOP-62 NSCLC 61.9% | NCI-H460 lung 10.9% | HOP-92 NSCLC 67.7% | NCI-H522 lung 87.7% | A549/ATCC NSCLC 60.2% | 786-0 renal 34% | COLO 205 colon 106% | DU-145 prostate 59.7% | K-562 leukemia 42.2% | MALME-3M melanoma 79.3% | MDA-MB-231 breast 54.2% | RXF 393 renal 78% | SF-268 CNS 55.7% | SF-295 CNS 91.6% | SF-539 CNS 35.1% | UACC-257 melanoma 111% | M14 melanoma 76.6%
